# SW480 rereplic: induces DNA re-replication in SW480 colon adenocarcinoma cells. SW480 DNA re-replication, Hoechst DNA content imaging, 48 h. Potency, µM (doses to about 46.1 µM), without a hit: at the top dose re-replication activation, usual class: activators. 1.8% of 340,000 active. AID 624297; further: % of control where 0% means no effect; nearly all actives have a fitted effect of over 55% in size
#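 Cells (250 per well) received 23 nL compound or DMSO by pin tool and were kept 48 hr at 37 C, 5% CO2. Nuclei were then stained with Hoechst for 40 min and scanned for DNA content.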
# KB-V1 MDR tox: KB-V1 MDR subline cytotoxicity; KB-V1 MDR cells viability, CellTiter-Glo, 72 h; Potency, µM (doses to about 46.1 µM), hits mostly cytotoxic; 3.4% of 400,000 active; further: on the % scale 0 is the no-effect control and ±100 the full control effect; nearly all actives have a fitted effect of over 60% in size
#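 KB-V1 cells (P-gp-expressing MDR subline of KB-3-1) in phenol-red-free DMEM with 10% FBS were exposed to library compounds over a concentration series for 72 h at 37 degrees C. Viability read by CellTiter-Glo luminescence; concentration-effect curves fitted after normalization.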
# MCF10A rereplic: induces DNA re-replication in MCF 10a normal breast cells | MCF 10A DNA re-replication, Hoechst nuclear intensity, 48 h | Potency, µM (top dose mostly 46.1 µM), inactives show top-dose activity, positive = re-replication, hits mostly activators | 2.9% of 350,000 active; further: % of control where 0% means no effect; nearly all actives have a fitted effect of over 50% in size
# ALOX12 inh: inhibitors of human 12S-lipoxygenase ALOX12. P18054. 1.1% of 580,000 active. Potency, µM (highest dose often 108 µM), without a hit: top-dose activity change, negative = inhibition, usual class: inhibitors. AID 1671190. purified 12hLO, xylenol orange hydroperoxide absorbance; further: on the % scale 0 is the no-effect control and ±100 the full control effect
# Target sequence (P18054 whole entry, looked up): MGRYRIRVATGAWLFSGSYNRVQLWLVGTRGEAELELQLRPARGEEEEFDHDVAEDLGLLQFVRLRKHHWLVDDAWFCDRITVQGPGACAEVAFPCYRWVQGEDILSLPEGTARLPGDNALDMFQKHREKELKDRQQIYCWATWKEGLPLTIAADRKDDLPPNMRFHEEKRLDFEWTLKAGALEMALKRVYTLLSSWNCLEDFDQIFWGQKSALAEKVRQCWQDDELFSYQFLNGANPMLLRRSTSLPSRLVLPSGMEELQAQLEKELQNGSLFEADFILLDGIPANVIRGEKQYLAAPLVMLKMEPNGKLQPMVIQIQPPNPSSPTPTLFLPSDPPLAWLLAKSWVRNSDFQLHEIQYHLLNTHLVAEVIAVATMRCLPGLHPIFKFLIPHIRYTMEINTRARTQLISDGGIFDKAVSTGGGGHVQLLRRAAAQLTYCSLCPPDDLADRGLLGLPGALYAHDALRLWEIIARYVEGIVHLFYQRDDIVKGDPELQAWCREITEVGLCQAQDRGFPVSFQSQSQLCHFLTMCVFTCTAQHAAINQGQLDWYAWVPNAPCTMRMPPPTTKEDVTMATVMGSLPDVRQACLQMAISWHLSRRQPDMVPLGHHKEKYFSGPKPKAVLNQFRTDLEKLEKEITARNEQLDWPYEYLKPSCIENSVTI
#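 Purified human 12hLO (150 nM final) in 25 mM Hepes, 0.01% Triton X-100, pH 7.0 was preincubated 15 min at room temperature with compound. Then 40 uM arachidonic acid was added, 30 min. Hydroperoxide was read by Fe-XO absorbance ratio 573/405 nm.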
# KB-3-1 cytotox: kills parental KB-3-1 adenocarcinoma cells; KB-3-1 viability, CellTiter-Glo ATP luminescence, 72 h; Potency, µM (highest dose often 46.1 µM), actives largely listed as cytotoxic; 1.4% of 400,000 active; further: on the % scale 0 is the no-effect control and ±100 the full control effect; nearly all actives have a fitted effect of over 60% in size
#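 Cytotoxicity in the drug-sensitive parental line KB-3-1 was scored as loss of CellTiter-Glo luminescence following 72 h incubation with compound. Values come from curve fitting of normalized concentration-response data.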
# PINK1 expr mod: modulators of PINK1 expression | 0.2% of 410,000 active | PINK1 immunofluorescence, high-content cytometry, 24 h | Potency, µM (series often up to 76.6 µM), without a hit: top-dose activation (PINK1 increase), hits mostly activators; active means well fitted activation curve with a large enough effect; inconclusive means small, poorly fitted or top-dose-only effect; cell line not stated here; further: % of control where 0% means no effect; nearly all actives have a fitted effect of over 65% in size
#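 Decision-based qHTS: stable cells, 24 h exposure to five compound concentrations, CCCP as control. Fixed cells stained for PINK1 plus nuclear, mitochondrial and cell markers, cytometer read.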
# * hit, by the source's call; i = inactive; ? = inconclusive; · = no result shown; [ ] = remark or other dose. Most compounds without a hit are left out; they make up all but 5.8% or so of the library. Unless noted, the call rests on the fitted dose curve; in most records, active means well fitted curve in the direction sought with a large enough effect; inconclusive means small, poorly fitted or top-dose-only effect, or another doubt; inactive means no such curve, though single readings can be large; an effect the other way counts as inactive or inconclusive. Potency means the concentration at half of the fitted maximal effect.
SMILES,SW480 rereplic,KB-V1 MDR tox,MCF10A rereplic,ALOX12 inh,KB-3-1 cytotox,PINK1 expr mod
Cc1csc(NC(=O)CCc2ccc(S(N)(=O)=O)cc2)n1,·,·,·,-3%,·,·
Cc1ccc(-c2cn3c(n2)CO[C@@H](CNCc2ccc(Cl)cc2)C3)cc1,·,·,·,13µM*,·,·
COc1cc2c(c3oc(-c4ccccc4)cc(=O)c13)C=CC(C)(C)O2,4%,?,?,?,i,0%
COc1cccc(C(=O)N2CCN(c3cc(-c4ccc(F)cc4)[nH]n3)CC2)c1OC,·,·,·,-1%,·,·
Cc1ccc(OCC(=O)Nc2ccc(S(=O)(=O)NC(C)(C)C)cc2)c(Br)c1,·,·,·,2%,·,·
COc1ccc(NC(=S)NNC(=O)c2ccccc2OC(F)F)cc1,0.58µM*,i,?,-2%,i,14%[38.3 µM]
Cc1ccc(NC(=O)c2cc(S(=O)(=O)Nc3ccc(C)cc3)cs2)cc1,?,4.1µM*,6%,?,?,?
CC1=C/C(=N\OS(=O)(=O)c2ccccc2)C(C)=CC1=O,4.1µM*,5.8µM*,4µM*,0%,13µM*,-1%
O=C(Cc1ccccc1)N(CC1CCOC1)C1CC1 (centres undefined),·,·,·,-2%,·,·
N#Cc1c(-c2cccnc2)c2c([nH]c1=O)-c1ccccc1OC2,2.6µM*,i,15µM*,?,i,4%
N=c1c(C(=O)NC2CCCCC2)cc2c(=O)n3ccccc3nc2n1Cc1ccco1,21µM*,i,?,-14%,i,0%
CC(C)(C)C(=O)Cn1c(=N)n(Cc2ccccc2Cl)c2ccccc21,?,i,14%,?,?,8%
NC(=NCc1ccccc1)NN=Cc1ccnc2ccccc12,·,?,·,13µM*,i,4%
CC(C)N(C)CC1CCN(C(=O)NCCc2ccc(F)cc2)CC1,·,·,·,12%,·,·
CCN1CCN(C(=O)C2CCN(Cc3nc(-c4cccc(Cl)c4)oc3C)CC2)CC1,-4%,i,7%,?,i,3%
CNC(=O)c1ccc(CN(C(=O)c2ccsc2)C2CC2)cc1,·,·,·,47%,·,·
CC(=O)Oc1cc2c3c(c1)/C(=C1/SC(=S)NC1=O)C(=O)N3C(C)(C)C=C2C,-16%,i,6%,35%,i,6%
Cc1ccc(NC(=S)Nc2ccc(C(C)C)cc2)cc1S(=O)(=O)N1CCCCCC1,?,15µM*,?,?,i,11µM*
COC(=O)c1cc(C)nc2onc(-c3ccc(F)cc3)c12,·,·,·,-15%,·,·
Cc1ccc2nc(-c3ccc(SCC(=O)Nc4nnc(C)s4)nc3)[nH]c2c1,?,i,18µM*,?,i,-4%
CCCCCCCCCCS(=O)(=O)N/N=C/c1ccccc1OC,-2%,i,18µM*,-8%,i,8%
O=C(CCl)Nc1ccc(S(=O)(=O)NC2=NCCCCC2)cc1,?,16µM*,21µM*,-4%,15µM*,-2%
O=C(COc1cccc(NC(=O)c2ccccc2)c1)c1ccccc1,12%,i,0%,2%,i,2%
O=C1OC(Nc2nc(-c3ccc(F)cc3)cs2)c2ccccc21 (centres undefined),26µM*,?,21µM*,0%,i,-2%
Cc1ccc(C)c(S(=O)(=O)Nc2nc3ccccc3nc2NCc2ccccc2)c1,·,·,·,-39%,·,·
SMILES,SW480 rereplic,KB-V1 MDR tox,MCF10A rereplic,ALOX12 inh,KB-3-1 cytotox,PINK1 expr mod
Cc1ccc(C)c(OCCCN2CCCC2)c1,-1%,i,2%,?,i,-3%[38.3 µM]
O=c1c(-c2ccccc2)nnc2sc(-c3ccc(Cl)cc3)nn12,·,·,·,-17%,·,·
Cc1cccnc1NC(=S)Nc1ncccc1C,3%,i,0%,-12%,?,1%
CC(/C=N/n1c(-c2ccc(Cl)cc2)n[nH]c1=S)=C\c1ccco1,4%,?,19%,32µM*,?,4%
N#CCCN(C(=O)CCl)c1cccc(Cl)c1,2.6µM*,?,?,-21%,21µM*,-1%
O=C(O)CNC(=O)CNC(=O)CCn1c(-c2ccccc2)cc2ccccc21,·,·,·,-9%,·,·
CC(=O)c1ccc(OCc2ccc(C(=O)c3ccccc3)cc2)cc1,-14%,16µM*,13%,34%,15µM*,2%
Cc1ccccc1-n1ncc2c(SCC(=O)NCc3cccs3)ncnc21,21µM*,7.3µM*,13µM*,1%,5.2µM*,3%
COc1ccc(/C=N/NC(=O)c2cc3cc(OC)c(OC)cc3[nH]2)cc1,-3%,i,-7%,7%,i,1%
O=C(CCc1nc2ccccc2[nH]1)Nc1ccc2c(c1)OCCO2,-4%,i,3%,407%,i,1%
O=C(Nc1ccccc1N1CCOCC1)c1ccc([N+](=O)[O-])s1,16µM*,?,?,48%,?,2%
Cc1oc2c(O)c(O)ccc2c(=O)c1-c1ccccc1,?,?,-3%,?,i,0%
C=CCN1C(=O)/C(=C/c2ccc(OC(C)=O)c(OCC)c2[N+](=O)[O-])SC1=S,23%,?,3.7µM*,?,?,4.5µM*
N#Cc1cccc(NC(=O)CSc2ccc3c4c(cccc24)C(=O)c2ccccc2-3)c1,?,21µM*,7.3µM*,?,?,3%
Cc1cc(N(C)C)c(C)cc1/C=C/c1ccnc2ccccc12,·,6.5µM*,·,·,2.9µM*,·
CC1CCCC(C)N1C(=O)CSc1nc(N)cc(N)n1 (centres undefined),-29%,i,-7%,-11%,i,-2%
CCN1CCC(N2CCC(Oc3ccccc3-c3nc(-c4ccncc4)no3)C2)CC1 (centres undefined),·,·,·,52%,·,·
COC1/C=C\OC2(C)Oc3c(C)c(O)c4c(c3C2=O)C2(C=C(NC(=O)/C(C)=C\C=C/C(C)C(O)C(C)C(O)C(C)C(OC(C)=O)C1C)C4=O)OCC(=O)O2 (centres undefined),·,·,·,5µM*,·,·
CC(=O)N1Cc2ccccc2C(C)CC12CCCCC2 (centres undefined),3%,16µM*,-1%,5%,i,4%
Cc1nc2ccc(NC(=S)N3CCOCC3)cc2nc1C,1%,i,-3%,?,i,0%
COc1ccccc1/C=N/NC(=O)c1nnn(-c2nonc2N)c1-c1cccs1,23µM*,i,-1%,·,i,0%
Cc1cc(Nc2cc(Cl)nc(Sc3ccc(NC(=O)C4CC4)cc3)n2)n[nH]1,21µM*,i,34%,-28%,1.6µM*,-1%
